Here are results for 24 sequences from the OligoGym collection.
Further: reference of the scale not given here.

The first experiment has as its target NEK11. In words: pooled miR-30 sensor sort-seq; sequence = guide strand. As to conditions: shRNA.
In turn, TTCGCTAGCATTCTGATGCCTT showed a sensor-assay potency score (higher = more potent) of 0.204.
TTCCTGAATTTTATCGTCCAGA returned a sensor-assay potency score (higher = more potent) of -0.793.
Same read-out and setting: under TTTTCTGTACTTCTGACAGTGC stands -0.562.
In the case of TATATGAGCAGCCTCCTTCTGA, the sensor-assay potency score (higher = more potent) is -0.668.
Still for that read-out and setting: under TTTTGTTGAAGCACGTATCTTC stands 0.706; under TACATCAACACTCAGCTGCTGA, -0.0516; under TTAGGTTCTGTAGCTGCTCATC, -0.837.
TAAGTCTCGATGAAGTATCCTC came in with a sensor-assay potency score (higher = more potent) of -0.275.
On the same count and under the same terms, under ATGGAGTACATCAACACTCAGC stands -1.37.
The same measure, in the same setting: under TTAGAAGTCGAGAAACTCCAAA stands -0.797; under TTCTCTGGTCTTTCTAACGCTA, -0.53; under TTTGTGTCTAGAGAAGTGCAAC, -1.07.

Another experiment has as its target NEK7. The experiment is described as above. Conditions: shRNA.
Consider TAATGAACACATTAGCTGGTTT, for which the sensor-assay potency score (higher = more potent) is -0.362.
On to TTAAAATGCTTGATCATTCTGG, for which the sensor-assay potency score (higher = more potent) was 0.745.
Still for that read-out and setting: the value for TCTATCTTCTTACACAGTGAGT was -1.04.
TTGAGCTGAAAAACCGGCCAAG showed a sensor-assay potency score (higher = more potent) of -1.05.
Take TAAACTTCACTAAATTGTCCGC: the sensor-assay potency score (higher = more potent) was -0.329.
As for TAAACATAGGTGACGTCTGGTC, the sensor-assay potency score (higher = more potent) is -1.09.
Still for that read-out and setting: the value for TTAGCTGGTTTTATATCTCTAT was -0.684; that for TAGGTCGCCAGCATCTGCTAGT was -0.288.
Consider TAGTTCATTATCTTCAATGAAT, for which the sensor-assay potency score (higher = more potent) was -1.2.
On the same count and under the same terms, the value for TATATCTCTATGCATGACTCTT was -0.469; that for TTTTCATGTATTCTCTCTGGAG was -0.779.
As for TCTCATATAGTAGACAGCCAAG, the sensor-assay potency score (higher = more potent) was -1.88.
